Out of some 100,000 compounds screened, about 770 (0.77%) were called active. This is one part of a sample in which actives are shown more often than they occur. Unmarked numbers belong to inactive results. Cut-off read from the data, not from the text of the source: active = inhibition above about 50%; inactive = the rest.
The compounds below were run against Gag-Pol polyprotein (Human immunodeficiency virus type 1 group M subtype B (isolate HXB2)) (UniProt P04585) (assay: RNase H inhibition, HIV 1 Gag Pol polyprotein, FRET biochemical assay, screening (AID 372)). Settings: HIV-1 RT RNase H, FRET RNA/DNA substrate fluorescence; at 10 µM; active compounds read high.

Point of comparison: `O=C(Nc1ccc(O)cc1)c1ccc(N2C(=O)c3cccc([N+](=O)[O-])c3C2=O)cc1`, inhibition 3%. Against it:
- O=C(COc1cccc(Br)c1)N/N=C/c1ccc(Cl)cc1 — higher, 7%
- CCOc1ccc(C(=O)Nc2cc(Cl)cc(Cl)c2)cc1Br — lower, 1%
- COc1ccc(-c2nnc(NC(C)=O)s2)cc1 — lower, 0%
- COc1ccc(-c2nnc(N)s2)cc1 — higher, 7%
- COc1cc(NC(=O)COc2ccc(C)c(C)c2)c(OC)cc1Cl — higher, 7%
- COc1cc([N+](=O)[O-])cc(/C=C2\C(=O)NC(=O)N(c3ccc(Cl)cc3)C2=O)c1O — higher, 7%
- O=C(Nc1ccc(Cl)cc1Cl)c1ccccc1Cl — the same, 3%
- O=C(Nc1ccc(I)cc1Cl)c1ccccc1Cl — higher, 37%
- CCn1c2ccccc2c2cc(CN3CCC(C)CC3)ccc21 — higher, 7%
- CC(=O)Nc1ccc(NS(=O)(=O)c2ccc(C)cc2C)cc1 — lower, 2%
- O=C(Nc1nccs1)c1ccc(N2C(=O)c3ccc([N+](=O)[O-])cc3C2=O)cc1 — higher, 31%
- Cc1nc(-c2ccccc2)sc1C(=O)Nc1ccc(-c2cn3ccccc3n2)cc1 — higher, 6%
- O=C(Nc1ccc2oc(-c3cccc4ccccc34)nc2c1)c1cc([N+](=O)[O-])ccc1Cl — higher, 21%
- COc1ccc(OCCOCCOc2c(OC)cccc2OC)cc1 — higher, 11%
- COc1ccc(C(=O)NC(=S)Nc2ccc3oc(-c4cccc(F)c4)nc3c2)cc1[N+](=O)[O-] — higher, 41%
- COc1ccc(C(=O)NC(=S)Nc2ccc3oc(-c4cccc(F)c4)nc3c2)cc1OC — higher, 7%
- CCOc1cccc(C(=O)NC(=S)Nc2ccc(-c3nc4cc(CC)ccc4o3)cc2)c1 — higher, 5%
- CCc1ccc2oc(-c3ccc(NC(=S)NC(=O)c4cccc(Cl)c4)cc3)nc2c1 — higher, 17%
- CCOc1ccc(C(=O)NC(=S)Nc2ccc3oc(-c4cccnc4)nc3c2)cc1[N+](=O)[O-] — higher, 4%
- COc1ccc(C(=O)NC(=S)Nc2ccc3oc(-c4ccccc4)nc3c2)cc1Br — higher, 47%
- NC(=S)N=Nc1c(O)[nH]c2ccc(F)cc12 — higher, 9%
- COc1cccc(C(=O)NNC(=O)C2CCCO2)c1 (stereo unspecified) — higher, 4%
- COc1cc(C=O)ccc1OCCCOc1ccc([N+](=O)[O-])cc1Cl — higher, 29%
- COC(=O)c1c(C)oc2ccc(OS(C)(=O)=O)cc12 — lower, 0%
- O=C(Nc1cccc(Cl)c1)Nc1nc2ccc(Br)cc2s1 — higher, 35%
- Cn1cccc1/C=C1/C(=O)NC(=S)N(c2cccc(Cl)c2)C1=O — higher, 31%
- Cc1cccc(NC(=S)NC(=O)/C=C/c2ccccc2)c1 — higher, 6%
- Cc1ccc(NC(=S)NC(=O)/C=C/c2ccccc2)cc1C — higher, 9%
- O=C(/C=C/c1ccc(Cl)cc1)NC(=S)Nc1ccc(NC(=O)c2cccs2)cc1 — higher, 24%
- O=C(/C=C/c1ccccc1)NC(=S)Nc1ccc(NC(=O)c2ccccc2)cc1 — higher, 9%
- Brc1ccc(/C=N/Nc2ncnc3c2cnn3-c2ccccc2)cc1 — higher, 6%
- Nc1ncc(Cc2ccc(F)cc2)s1 — higher, 6%
- COc1cccc(/C=C2\N=C(c3cccs3)OC2=O)c1OC — higher, 8%
- O=C1NC(=S)N/C1=C\c1ccc(-c2cc([N+](=O)[O-])ccc2O)o1 — higher, 29%
- O=C1NC(=S)N/C1=C\c1ccc(-c2cccc([N+](=O)[O-])c2)o1 — higher, 14%
- Cc1cc(Br)c(-c2ccc(/C=C3/NC(=S)NC3=O)o2)cc1C — higher, 24%
- O=C1NC(=S)N/C1=C/c1ccc(-c2ccc([N+](=O)[O-])cc2Cl)o1 — higher, 5%
- CCCOc1cccc(/C=C2\N=C(c3ccc(F)cc3)OC2=O)c1 — higher, 11%
- O=C(CSCc1ccccc1Cl)Nc1cccc(Br)c1 — higher, 17%
- COc1cc(/C=C2\C(=O)NC(=O)N(C(C)(C)C)C2=O)cc(OC)c1O — higher, 18%
- COc1ccc(CNC(=O)CN(c2ccccc2OC)S(=O)(=O)c2ccccc2)cc1 — higher, 9%
- CCOC(=O)c1c(NC(=O)c2cc(OC)c(OC)c(OC)c2)sc(C(=O)Nc2ccc(OC)cc2OC)c1C — higher, 15%
- O=C1c2cccc3c([N+](=O)[O-])ccc(c23)C(=O)N1c1ccc(O)cc1 — higher, 13%
- COc1ccc(N2C(=O)c3cccc4c([N+](=O)[O-])ccc(c34)C2=O)cc1 — higher, 16%
- O=C(CCN1C(=O)c2ccccc2C1=O)N1CCN(C/C=C/c2ccccc2)CC1 — higher, 5%
- Cc1ccc(F)cc1Nc1nnc(-c2cc3c(ccc4ccccc43)oc2=O)s1 — higher, 5%
- CCN(CC)c1ccc2cc(-c3nnc(NCc4ccc(F)cc4)s3)c(=O)oc2c1 — lower, 0%
- O=C1C2C3C=CC(C3)C2C(=O)N1c1cccc2cccnc12 (stereo unspecified) — higher, 5%
- Cc1ccc(-c2ccccc2)n1-c1cccc2cccnc12 — higher, 7%
- CCCCCCCC(=O)NNC(=O)c1cccs1 — lower, 0%
- Cc1ccc(-c2nc3ccccc3o2)cc1NC(=O)Cc1ccccc1 — higher, 18%
- Cc1ccc(-c2nc3cc(Cl)ccc3o2)cc1NC(=O)c1cccc(Cl)c1Cl — higher, 16%
- O=C(COc1ccc(Br)cc1)Nc1cccc(-c2nc3cc(Cl)ccc3o2)c1 — higher, 12%
- Cc1ccc(-c2nc3ccccc3o2)cc1NC(=O)c1cccc(Cl)c1Cl — higher, 43%
- O=C(COc1ccccc1)Nc1ccc(-c2nc3cc(Cl)ccc3o2)cc1 — higher, 23%
- Cc1ccc2oc(-c3ccc(C)c(NC(=O)Cc4ccccc4)c3)nc2c1 — higher, 18%
- Cc1ccccc1OCC(=O)Nc1cccc(-c2nc3cc(Cl)ccc3o2)c1C — higher, 15%
- Cc1ccc(OCC(=O)Nc2cccc(-c3nc4cc(Cl)ccc4o3)c2C)c(C)c1 — higher, 27%
- CC(C)(C)c1ccc(C(=O)NC2CCCC2)cc1 — lower, 2%
- O=C1c2ccccc2NC(c2ccccc2O)N1c1ccc(Cl)cc1 (stereo unspecified) — higher, 12%
- COc1cc(OC)c(OC)cc1CN1CCN(C/C=C/c2ccccc2)CC1 — higher, 14%
- c1ccc(N2N=C(c3cccs3)CC2c2cccs2)cc1 (stereo unspecified) — higher, 6%
- COc1ccc(/C=N/n2nnnc2N)cc1Br — higher, 30%
- Cc1ccc2cc(C)c(NCc3ccccn3)nc2c1 — higher, 6%
- CCOC(=O)C(CC)P(=O)(c1ccccc1)c1ccccc1 (stereo unspecified) — lower, 0%
- CCCC(=O)Nc1ccc(NC(=O)c2ccccc2[N+](=O)[O-])cc1 — higher, 7%
- CN(C)c1ccc(C(=O)N2CCN(c3ccc(F)cc3)CC2)cc1 — higher, 13%
- Cc1cc2nc(-c3ccc(C)c(NC(=O)c4cccc([N+](=O)[O-])c4)c3)oc2cc1C — higher, 15%
- O=C(COc1ccc(Cl)cc1)Nc1ccc2oc(-c3ccccc3)nc2c1 — higher, 16%
- O=C(COc1ccccc1)Nc1ccc2oc(-c3ccc(Cl)cc3)nc2c1 — higher, 49%
- Cc1ccc2oc(-c3ccc(NC(=O)COc4ccc(Cl)cc4)cc3)nc2c1 — higher, 28%
- Cc1ccc(-c2nc3cc(Cl)ccc3o2)cc1NC(=O)c1cccc(Cl)c1 — higher, 15%
- CCc1ccc2oc(-c3ccc(C)c(NC(=O)COc4ccccc4)c3)nc2c1 — higher, 44%
- COc1ccc(OCC(=O)Nc2ccc(-c3nc4cc(C)ccc4o3)cc2)cc1 — higher, 19%
- Cc1ccc(-c2nc3ccccc3o2)cc1NC(=O)COc1ccc(Cl)cc1 — higher, 9%

With `O=C(Nc1ccc(-c2ccc(NC(=O)c3ccccc3Cl)c(Cl)c2)cc1Cl)c1ccccc1Cl` the inhibition was 51% (active).
`O=C(Nc1nccs1)c1ccc(N2C(=O)c3cccc([N+](=O)[O-])c3C2=O)cc1` was tested, and the inhibition was 56% (active).
For `COc1ccc(C(=O)NC(=S)Nc2ccc3oc(-c4cccc(F)c4)nc3c2)cc1Br`, the inhibition was 56% (active).
With `CCc1ccc2oc(-c3ccc(NC(=S)NC(=O)c4cccc(F)c4)cc3)nc2c1` the inhibition was 59% (active).
With `CCOc1ccc(C(=O)NC(=S)Nc2ccc3oc(-c4cccc(F)c4)nc3c2)cc1[N+](=O)[O-]` the inhibition was 58% (active).
With `Cc1ccc(NC(=S)NC(=O)/C=C/c2ccccc2)cc1Cl` the inhibition was 51% (active).
For `O=C(/C=C/c1ccccc1)NC(=S)Nc1ccc(NC(=O)c2cccs2)cc1`, the inhibition was 62% (active).
`O=C1NC(=S)N/C1=C\c1ccc(-c2cc([N+](=O)[O-])ccc2Br)o1` was tested, and the inhibition was 50% (active).
`O=C1NC(=S)N/C1=C/c1ccc(-c2cc([N+](=O)[O-])ccc2Cl)o1` was tested, and the inhibition was 50% (active).
`O=C1c2cccc3c([N+](=O)[O-])ccc(c23)N1c1ccccc1` was tested, and the inhibition was 56% (active).
With `O=c1oc2ccc3ccccc3c2cc1-c1nnc(NCc2ccc(F)cc2)s1` the inhibition was 60% (active).
For `Cc1ccc(C)n1-c1cccc2cccnc12`, the inhibition was 67% (active).
With `O=C(COc1ccc(Br)cc1)Nc1ccc(-c2nc3cc(Cl)ccc3o2)cc1` the inhibition was 59% (active).
In the case of `Cc1ccc(-c2nc3cc(Cl)ccc3o2)cc1NC(=O)Cc1ccccc1`, the inhibition is reported as 55% (active).
For `Cc1ccc2oc(-c3ccc(C)c(NC(=O)c4cccc(Cl)c4Cl)c3)nc2c1`, the inhibition was 54% (active).
For `Cc1c(NC(=O)COc2ccc(Cl)cc2Cl)cccc1-c1nc2cc(Cl)ccc2o1`, the inhibition was 54% (active).
With `O=C(COc1ccc(Cl)cc1)Nc1ccc2oc(-c3ccc(Cl)cc3)nc2c1` the inhibition was 54% (active).
For `Cc1ccc(-c2nc3cc(Cl)ccc3o2)cc1NC(=O)c1cccc([N+](=O)[O-])c1`, the inhibition was 57% (active).
With `Cc1ccc2oc(-c3ccc(NC(=O)COc4ccc(Br)cc4)cc3)nc2c1` the inhibition was 59% (active).
For `CCc1ccc2oc(-c3ccc(C)c(NC(=O)COc4ccc(Cl)cc4)c3)nc2c1`, the inhibition was 52% (active).

From PubChem BioAssay AID372 (MTDP, 2006)
